{"source": "the antibiotic and cytotoxicity screens of Wong et al. (2023)", "note": "Among all 39,000 compounds or so, about 3,300 (8.5%) were called active. The entries come from a sample that favours actives as a whole.", "data": [{"test_system": "HepG2", "assay": "cytotoxicity call (relative viability < 0.9)", "conditions": "10 µM", "values": [{"smiles": "COc1ccc(NC(=O)N(C)C[C@@H]2OCCCC[C@@H](C)Oc3ccc(NS(=O)(=O)c4ccc(F)cc4)cc3C(=O)N([C@H](C)CO)C[C@@H]2C)cc1", "cytotoxicity call": "inactive"}, {"smiles": "COc1ccc(NC(=O)Nc2ccc3c(c2)C(=O)N([C@@H](C)CO)C[C@H](C)[C@@H](CN(C)Cc2ccccc2)OCCCC[C@H](C)O3)cc1", "cytotoxicity call": "inactive"}, {"smiles": "Cc1cn(Cc2ccccc2)c(=O)[nH]c1=O", "cytotoxicity call": "inactive"}, {"smiles": "C[C@H](CO)N1C[C@H](C)[C@@H](CN(C)Cc2ccc(Oc3ccccc3)cc2)Oc2ccc(NC(=O)Nc3ccc4c(c3)OCO4)cc2C1=O", "cytotoxicity call": "inactive"}, {"smiles": "COc1ccc(NC(=O)N(C)C[C@@H]2Oc3ccc(NS(C)(=O)=O)cc3C(=O)N([C@H](C)CO)C[C@H]2C)cc1", "cytotoxicity call": "inactive"}, {"smiles": "C[C@@H]1CCCCO[C@H](CN(C)S(=O)(=O)c2ccc(F)cc2)[C@H](C)CN([C@@H](C)CO)C(=O)c2cc(NC(=O)NC3CCCCC3)ccc2O1", "cytotoxicity call": "inactive"}, {"smiles": "C[C@@H]1CCCCO[C@H](CN(C)Cc2ccc(Cl)c(Cl)c2)[C@@H](C)CN([C@@H](C)CO)C(=O)c2cc(NC(=O)Nc3ccc(F)cc3)ccc2O1", "cytotoxicity call": "active"}, {"smiles": "CC[C@@H](C)C(=O)O[C@H]1[C@@H]2CC3=C4CC(=O)O[C@@H](c5ccoc5)[C@]4(C)CC[C@@H]3[C@@](C)(C2=O)[C@@H](CC(=O)OC)C1(C)C", "cytotoxicity call": "inactive"}, {"smiles": "CC(C)(C)OC(=O)C[C@H]1CC=CC[C@@H](CC(=O)NCCO)C(=O)N[C@@H](Cc2ccccc2)COC1=O", "cytotoxicity call": "inactive"}, {"smiles": "C[C@@H]1CCCCO[C@@H](CN(C)S(=O)(=O)c2ccccc2)[C@@H](C)CN([C@@H](C)CO)C(=O)c2cc(NC(=O)Nc3ccc4c(c3)OCO4)ccc2O1", "cytotoxicity call": "inactive"}, {"smiles": "Cc1noc(C)c1S(=O)(=O)Nc1ccc2c(c1)C(=O)N([C@H](C)CO)C[C@@H](C)[C@H](CN(C)C(=O)Nc1ccc(F)cc1)OCCCC[C@@H](C)O2", "cytotoxicity call": "inactive"}, {"smiles": "CC1C=CC=CC=CC=CC=CC=CC=CC(OC2OC(C)C(O)C(N)C2O)CC(O)C(C(=O)O)C(O)CC(=O)CC(O)CC(O)CC(O)CC(=O)CCCC(=O)CC(=O)OC1C(C)CC(C)C(O)CC(=O)c1ccc(N)cc1", "note": "(configuration not stated)", "cytotoxicity call": "active"}, {"smiles": "C[C@H]1CN([C@@H](C)CO)C(=O)c2cc(NS(=O)(=O)c3cccs3)ccc2O[C@@H]1CN(C)S(=O)(=O)c1ccc(F)cc1", "cytotoxicity call": "inactive"}, {"smiles": "C[C@@H]1CN([C@H](C)CO)S(=O)(=O)c2ccc(C#CCC3CCCC3)cc2O[C@H]1CN(C)C(=O)c1cnccn1", "cytotoxicity call": "inactive"}, {"smiles": "NCc1cccc2c1OCC2", "cytotoxicity call": "inactive"}, {"smiles": "Oc1ccccc1CNc1ccc(C2CCCCC2)cc1", "cytotoxicity call": "inactive"}, {"smiles": "COCC#Cc1ccc2c(c1)O[C@@H](CN(C)C(=O)C1CCOCC1)[C@@H](C)CN([C@H](C)CO)S2(=O)=O", "cytotoxicity call": "inactive"}, {"smiles": "C[C@@H]1CCCCO[C@H](CN(C)S(=O)(=O)c2ccc(Cl)cc2)[C@@H](C)CN([C@H](C)CO)C(=O)c2cc(NS(=O)(=O)c3cccs3)ccc2O1", "cytotoxicity call": "inactive"}, {"smiles": "CN1N=C(N)c2cn([C@@H]3O[C@H](COP(=O)(O)O)[C@@H](O)[C@H]3O)c3ncnc1c23", "cytotoxicity call": "inactive"}, {"smiles": "Cc1noc(C)c1NC(=O)Nc1ccc2c(c1)C(=O)N([C@H](C)CO)C[C@H](C)[C@H](CN(C)Cc1ccc(C(=O)O)cc1)OCCCC[C@@H](C)O2", "cytotoxicity call": "inactive"}, {"smiles": "CC1(C)S[C@@H]2[C@H](NC(=O)[C@H](N)c3ccc(O)cc3)C(=O)N2[C@H]1C(=O)O", "cytotoxicity call": "inactive"}, {"smiles": "COc1ccc(S(=O)(=O)Nc2ccc3c(c2)CC(=O)N([C@H](C)CO)C[C@@H](C)[C@H](CN(C)Cc2ccc(-c4ccccc4)cc2)O3)cc1", "cytotoxicity call": "active"}]}]}
